Drawing on ChEMBL document CHEMBL1961873, “Compounds: GSK PKIS; Assays: Nanosyn kinase panel” (2012), this text covers inhibition for 19 compounds.

Several values for one entry are separate records, joined by “and”; a condition that tells them apart may be missing. Equal values may be shown once.

Experiment [1] addresses Tyrosine-protein kinase Fyn (Homo sapiens) (UniProt P06241). Conditions: at 1 µM.
Experiment [2] has as its target Tyrosine-protein kinase HCK (Homo sapiens) (UniProt P08631). To be noted: at 0.1 µM.
For experiment [3] the target is unchanged. Conditions: at 1 µM.
Experiment [4] has as its target Insulin-like growth factor 1 receptor (Homo sapiens) (UniProt P08069). Conditions: at 0.1 µM.
The target is the same in experiment [5]. Conditions: at 1 µM.
The target of experiment [6] is Insulin receptor (Homo sapiens) (UniProt P06213). To be noted: at 0.1 µM.
For experiment [7] the target is unchanged. To be noted: at 1 µM.
Experiment [8] addresses Insulin receptor-related protein (Homo sapiens) (UniProt P14616). To be noted: at 0.1 µM.
Experiment [9] has the same target. Conditions: at 1 µM.
Experiment [10] deals with T1, Tyrosine-protein kinase ITK/TSK (Homo sapiens) (UniProt Q08881).
T1 sequence (whole entry): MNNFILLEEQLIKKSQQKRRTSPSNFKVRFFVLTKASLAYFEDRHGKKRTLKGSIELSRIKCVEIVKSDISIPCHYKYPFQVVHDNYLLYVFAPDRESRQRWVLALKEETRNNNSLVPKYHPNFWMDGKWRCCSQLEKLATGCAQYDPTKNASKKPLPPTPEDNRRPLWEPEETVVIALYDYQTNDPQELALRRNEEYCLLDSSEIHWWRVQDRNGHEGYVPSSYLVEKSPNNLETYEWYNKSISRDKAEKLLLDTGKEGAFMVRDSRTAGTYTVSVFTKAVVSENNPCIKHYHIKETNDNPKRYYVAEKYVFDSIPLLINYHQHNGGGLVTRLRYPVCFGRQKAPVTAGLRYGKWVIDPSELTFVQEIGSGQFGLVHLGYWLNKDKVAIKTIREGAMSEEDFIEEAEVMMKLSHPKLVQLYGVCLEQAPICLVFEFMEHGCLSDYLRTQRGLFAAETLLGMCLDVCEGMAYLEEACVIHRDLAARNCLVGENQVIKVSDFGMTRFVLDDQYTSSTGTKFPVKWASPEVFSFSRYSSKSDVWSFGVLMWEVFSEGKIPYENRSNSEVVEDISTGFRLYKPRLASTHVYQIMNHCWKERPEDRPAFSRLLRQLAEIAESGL
Conditions: at 0.1 µM.

Chain of Tyrosine-protein kinase Fyn (Homo sapiens) (P06241 2-537 limits assumed): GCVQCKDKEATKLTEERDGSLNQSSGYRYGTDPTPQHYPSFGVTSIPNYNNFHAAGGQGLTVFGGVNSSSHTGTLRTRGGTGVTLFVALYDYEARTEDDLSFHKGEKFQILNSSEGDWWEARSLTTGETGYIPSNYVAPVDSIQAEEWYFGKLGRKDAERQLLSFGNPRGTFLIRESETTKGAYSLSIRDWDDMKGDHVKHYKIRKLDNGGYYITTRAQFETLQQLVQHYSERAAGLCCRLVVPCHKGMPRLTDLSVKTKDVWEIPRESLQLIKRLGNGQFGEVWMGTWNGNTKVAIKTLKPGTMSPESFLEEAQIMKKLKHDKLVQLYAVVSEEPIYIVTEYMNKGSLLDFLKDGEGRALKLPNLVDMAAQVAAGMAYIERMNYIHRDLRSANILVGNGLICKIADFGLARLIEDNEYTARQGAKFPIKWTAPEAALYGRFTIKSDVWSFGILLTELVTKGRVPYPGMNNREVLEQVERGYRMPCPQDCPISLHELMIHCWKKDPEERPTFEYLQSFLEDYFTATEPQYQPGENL
Chain of Insulin receptor (Homo sapiens) (P06213 28-758 limits assumed): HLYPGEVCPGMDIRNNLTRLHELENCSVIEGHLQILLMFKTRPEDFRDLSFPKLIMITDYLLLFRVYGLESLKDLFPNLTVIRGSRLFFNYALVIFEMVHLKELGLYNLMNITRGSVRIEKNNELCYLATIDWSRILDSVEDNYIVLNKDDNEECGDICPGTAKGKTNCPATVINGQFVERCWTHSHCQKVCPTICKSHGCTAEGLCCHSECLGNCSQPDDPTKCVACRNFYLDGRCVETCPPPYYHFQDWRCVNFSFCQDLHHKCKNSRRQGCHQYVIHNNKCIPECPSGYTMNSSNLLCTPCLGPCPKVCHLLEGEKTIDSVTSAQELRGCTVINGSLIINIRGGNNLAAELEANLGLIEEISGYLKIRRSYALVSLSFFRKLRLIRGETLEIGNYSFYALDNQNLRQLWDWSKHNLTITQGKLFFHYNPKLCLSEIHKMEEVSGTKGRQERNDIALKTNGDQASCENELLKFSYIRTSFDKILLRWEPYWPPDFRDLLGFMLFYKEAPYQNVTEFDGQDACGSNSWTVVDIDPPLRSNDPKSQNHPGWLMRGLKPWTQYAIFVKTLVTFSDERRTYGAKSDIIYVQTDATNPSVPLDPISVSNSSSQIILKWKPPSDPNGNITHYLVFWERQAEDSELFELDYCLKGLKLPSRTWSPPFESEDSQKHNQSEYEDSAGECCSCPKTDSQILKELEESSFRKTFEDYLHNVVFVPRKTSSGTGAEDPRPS
Chain of Insulin receptor (Homo sapiens) (P06213 763-1382 limits assumed): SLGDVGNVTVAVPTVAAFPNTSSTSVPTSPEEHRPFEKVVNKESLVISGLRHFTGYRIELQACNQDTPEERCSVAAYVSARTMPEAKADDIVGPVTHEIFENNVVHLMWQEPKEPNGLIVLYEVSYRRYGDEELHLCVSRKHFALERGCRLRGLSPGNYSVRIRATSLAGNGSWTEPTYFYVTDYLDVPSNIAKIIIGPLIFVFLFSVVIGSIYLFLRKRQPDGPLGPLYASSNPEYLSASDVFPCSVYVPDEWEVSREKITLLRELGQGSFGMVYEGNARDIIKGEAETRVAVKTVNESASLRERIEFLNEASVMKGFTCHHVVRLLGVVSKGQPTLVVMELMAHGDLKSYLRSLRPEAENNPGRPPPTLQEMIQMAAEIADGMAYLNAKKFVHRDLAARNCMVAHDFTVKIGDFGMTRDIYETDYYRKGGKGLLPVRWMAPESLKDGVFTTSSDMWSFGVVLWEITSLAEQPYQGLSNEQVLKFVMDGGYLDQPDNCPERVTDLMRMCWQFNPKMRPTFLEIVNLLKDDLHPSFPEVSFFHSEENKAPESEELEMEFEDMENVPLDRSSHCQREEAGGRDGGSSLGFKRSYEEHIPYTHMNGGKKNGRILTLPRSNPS
Chain of Insulin receptor-related protein (Homo sapiens) (P14616 27-742 limits assumed): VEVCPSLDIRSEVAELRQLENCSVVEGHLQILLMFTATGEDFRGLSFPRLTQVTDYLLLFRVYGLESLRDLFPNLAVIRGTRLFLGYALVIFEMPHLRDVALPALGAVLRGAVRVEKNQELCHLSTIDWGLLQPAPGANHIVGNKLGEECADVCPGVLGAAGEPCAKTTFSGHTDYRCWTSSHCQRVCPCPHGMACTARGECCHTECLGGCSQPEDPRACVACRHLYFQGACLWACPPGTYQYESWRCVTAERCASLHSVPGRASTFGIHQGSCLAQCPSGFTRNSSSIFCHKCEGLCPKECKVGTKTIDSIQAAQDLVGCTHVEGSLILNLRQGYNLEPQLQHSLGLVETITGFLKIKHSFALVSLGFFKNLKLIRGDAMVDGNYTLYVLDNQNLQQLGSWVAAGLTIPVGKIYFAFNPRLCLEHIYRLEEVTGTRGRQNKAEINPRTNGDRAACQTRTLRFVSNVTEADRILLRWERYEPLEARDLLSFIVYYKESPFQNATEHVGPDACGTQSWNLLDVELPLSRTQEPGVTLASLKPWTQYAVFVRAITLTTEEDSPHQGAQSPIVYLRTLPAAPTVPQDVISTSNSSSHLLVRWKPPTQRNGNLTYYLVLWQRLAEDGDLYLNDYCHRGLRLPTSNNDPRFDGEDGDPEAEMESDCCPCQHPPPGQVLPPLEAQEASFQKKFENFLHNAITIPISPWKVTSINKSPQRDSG
Chain of Insulin receptor-related protein (Homo sapiens) (P14616 747-1297 limits assumed): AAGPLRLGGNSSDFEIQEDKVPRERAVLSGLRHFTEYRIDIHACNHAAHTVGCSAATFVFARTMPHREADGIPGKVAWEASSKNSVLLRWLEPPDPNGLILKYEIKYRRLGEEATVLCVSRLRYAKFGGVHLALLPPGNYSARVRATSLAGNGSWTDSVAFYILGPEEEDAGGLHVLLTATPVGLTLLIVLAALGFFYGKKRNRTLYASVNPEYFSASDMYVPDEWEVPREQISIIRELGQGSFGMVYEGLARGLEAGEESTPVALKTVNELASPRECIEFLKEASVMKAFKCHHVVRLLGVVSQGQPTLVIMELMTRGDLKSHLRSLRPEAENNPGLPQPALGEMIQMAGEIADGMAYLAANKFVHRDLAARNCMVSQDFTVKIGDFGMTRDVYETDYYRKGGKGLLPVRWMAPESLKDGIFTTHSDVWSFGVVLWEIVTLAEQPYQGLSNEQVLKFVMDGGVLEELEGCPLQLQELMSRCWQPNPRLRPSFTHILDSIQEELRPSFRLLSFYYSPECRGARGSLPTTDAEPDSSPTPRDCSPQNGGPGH
Chain of Insulin-like growth factor 1 receptor (Homo sapiens) (P08069 31-736 limits assumed): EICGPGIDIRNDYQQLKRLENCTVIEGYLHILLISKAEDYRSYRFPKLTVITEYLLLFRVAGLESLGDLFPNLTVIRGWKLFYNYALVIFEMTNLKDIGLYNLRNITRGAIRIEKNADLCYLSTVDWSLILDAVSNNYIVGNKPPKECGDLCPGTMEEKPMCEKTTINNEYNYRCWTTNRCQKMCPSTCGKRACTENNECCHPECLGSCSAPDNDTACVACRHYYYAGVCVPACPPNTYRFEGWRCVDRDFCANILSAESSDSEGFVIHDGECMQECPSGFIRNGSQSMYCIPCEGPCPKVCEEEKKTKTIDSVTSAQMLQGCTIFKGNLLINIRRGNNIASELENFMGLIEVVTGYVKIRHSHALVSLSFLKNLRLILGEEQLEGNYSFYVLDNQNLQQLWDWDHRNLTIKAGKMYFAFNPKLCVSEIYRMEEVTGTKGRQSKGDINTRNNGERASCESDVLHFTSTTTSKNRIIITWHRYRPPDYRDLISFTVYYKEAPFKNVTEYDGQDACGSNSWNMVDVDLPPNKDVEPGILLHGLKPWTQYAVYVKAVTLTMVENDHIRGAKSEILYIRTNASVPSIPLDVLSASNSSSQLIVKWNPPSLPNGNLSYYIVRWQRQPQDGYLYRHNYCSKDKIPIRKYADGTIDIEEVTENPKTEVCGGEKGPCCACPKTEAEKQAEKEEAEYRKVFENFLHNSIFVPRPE
Chain of Insulin-like growth factor 1 receptor (Homo sapiens) (P08069 741-1367 limits assumed): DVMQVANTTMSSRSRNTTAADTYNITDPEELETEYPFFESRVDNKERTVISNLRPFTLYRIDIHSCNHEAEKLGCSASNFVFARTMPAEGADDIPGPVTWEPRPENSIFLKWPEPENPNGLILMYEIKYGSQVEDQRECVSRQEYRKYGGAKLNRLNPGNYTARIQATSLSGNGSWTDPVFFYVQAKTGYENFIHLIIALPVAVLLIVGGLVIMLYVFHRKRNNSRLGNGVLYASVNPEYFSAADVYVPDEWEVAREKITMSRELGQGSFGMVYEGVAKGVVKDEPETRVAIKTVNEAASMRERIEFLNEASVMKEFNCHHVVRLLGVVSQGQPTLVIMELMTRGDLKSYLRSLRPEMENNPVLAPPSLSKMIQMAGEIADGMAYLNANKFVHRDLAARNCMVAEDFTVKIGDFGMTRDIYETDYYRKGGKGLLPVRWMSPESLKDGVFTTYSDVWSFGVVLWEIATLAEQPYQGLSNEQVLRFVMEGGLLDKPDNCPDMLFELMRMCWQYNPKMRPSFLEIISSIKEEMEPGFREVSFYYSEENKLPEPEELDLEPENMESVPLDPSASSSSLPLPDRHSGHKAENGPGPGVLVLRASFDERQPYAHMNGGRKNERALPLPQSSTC
Chain of Tyrosine-protein kinase HCK (Homo sapiens) (P08631 2-526 limits assumed): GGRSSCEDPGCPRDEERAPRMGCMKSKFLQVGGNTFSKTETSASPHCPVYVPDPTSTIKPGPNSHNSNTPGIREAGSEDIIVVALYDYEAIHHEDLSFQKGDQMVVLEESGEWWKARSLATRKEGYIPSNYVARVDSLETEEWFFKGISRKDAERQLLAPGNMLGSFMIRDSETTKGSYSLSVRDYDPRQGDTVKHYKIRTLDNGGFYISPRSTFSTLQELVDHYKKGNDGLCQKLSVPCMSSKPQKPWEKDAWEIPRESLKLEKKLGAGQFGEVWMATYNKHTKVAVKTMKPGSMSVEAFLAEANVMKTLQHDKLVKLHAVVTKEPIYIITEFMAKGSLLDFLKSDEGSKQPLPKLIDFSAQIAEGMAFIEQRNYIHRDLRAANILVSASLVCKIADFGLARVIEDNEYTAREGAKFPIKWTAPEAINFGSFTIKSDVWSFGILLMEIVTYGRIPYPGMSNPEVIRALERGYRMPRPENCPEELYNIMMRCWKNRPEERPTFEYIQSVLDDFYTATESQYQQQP

Broadly, the inhibition is the change of the read-out against control, counted positive when it falls. On to `COc1ccc(-c2nn3ncccc3c2-c2ccnc(Nc3ccc(F)c(F)c3)n2)cc1`, for which the inhibition in [1] came to 12.1%; in experiment [2] it was 3.38%; in [3], 16.5%; in experiment [4], 2.75%; in experiment [5] it was 3.2%; in experiment [6], 4.32%. Further, the inhibition in experiment [7] came to 2.06%; in experiment [8] it was 3.12%; in [9], 3.47%; in experiment [10], 0.92%.
As to `COc1cc(Nc2ncc(-c3ccccc3)o2)cc(OC)c1`, the inhibition in [1] was 26.5%; in experiment [2], 8.41%; in experiment [3], 19.9%; in experiment [4], -0.03%; in experiment [5] it was 4.18%; in experiment [6], 1.03%. Besides, the inhibition in [7] was 5.64%; in experiment [8] it was 2.92%; in experiment [9], 2.43%; in experiment [10] it was -0.12%.
For the compound `Cc1cc(O)cc(C)c1/C=C/c1cncc(C(N)=O)c1`, the inhibition in experiment [1] worked out at 36.2%; in [2], 15.2%; in experiment [3], 65.3%; in [4], 5.33%; in experiment [5] it was 2.8%; in experiment [6] it was 3.56%. Besides, the inhibition was 2.45% in experiment [7], 1.49% in experiment [8], 1.71% in experiment [9] and 1.53% in experiment [10].
With `COc1cccc(-n2ncc3c(N/N=C/c4ccc(C(=O)NCCN(C)C)cc4)ncnc32)c1`, the inhibition in experiment [1] worked out at 84.5%; in experiment [2], 23.1%; in experiment [3], 68.8%; in experiment [4], 3.78%; in [5] it was 4.69%; in experiment [6] it was 0.94%. The inhibition is 1.97% in experiment [7], 5.09% in experiment [8], 1.31% in [9] and 2.07% in experiment [10].
In the case of `CC1(C)CC(n2cnc(-c3ccc(F)cc3)c2-c2ccnc(N)n2)CC(C)(C)N1`, the inhibition in [1] stood at 2.65%; in [2], 2.18%; in [3], 3.22%; in experiment [4], 1.3%; in experiment [5], 3.3%; in experiment [6] it was 4.97%. Also, the inhibition in experiment [7] is 4.07%; in experiment [8], -0.08%; in experiment [9], -1.13%; in experiment [10], 0.29%.
With `COc1cccc(Nc2nccc(-c3cnn4ncccc34)n2)c1`, the inhibition in experiment [1] came to 16.2%; in experiment [2], 7.25%; in experiment [3], 17.4%; in experiment [4], 14.5%; in experiment [5] it was 52.4%; in experiment [6] it was 10.9%. Further, the inhibition was found to be 54.2% in experiment [7], 3.8% in experiment [8], 15.4% in [9] and 1.26% in experiment [10].
As for `CNC(=O)c1sc(-n2cnc3cc(OC)c(OC)cc32)cc1OCc1ccccc1C(F)(F)F`, the inhibition in [1] was 18.9%; in experiment [2], 5.55%; in experiment [3], 14%; in [4] it was -3.71%; in [5], 1.09%; in experiment [6], -4.16%. The inhibition was -0.01% in experiment [7], 2.15% in experiment [8], 2.12% in [9] and 0.38% in experiment [10].
As for `Cc1ccc(-c2cc3c(NC(=O)C4CC4)ncnc3o2)cc1`, the inhibition in experiment [1] worked out at 5.49%; in experiment [2], 7.39%; in [3], 21.8%; in [4] it was 5.44%; in [5], 5.98%; in experiment [6], 5.37%. Also, the inhibition is 5.18% in [7], 5.59% in experiment [8], 2.34% in experiment [9] and 1.76% in [10].
For the compound `CCS(=O)(=O)c1ccc(OC)c(Nc2ncc(-c3cccc(F)c3)o2)c1`, the inhibition in [1] worked out at 72.4%; in experiment [2], 33%; in [3], 74.3%; in [4], 5.72%; in experiment [5], 6.74%; in experiment [6] it was 7.03%. For the same compound, the inhibition in experiment [7] was found to be 8.47%; in experiment [8], 2.84%; in experiment [9] it was 4.59%; in experiment [10], 2.16%.
As for `Nc1nccc(-c2c(-c3ccc(F)cc3)ncn2C2CCNCC2)n1`, the inhibition in [1] is 1.62% and 4.51%; in [2], -2.39% and 2.85%; in experiment [3], 2.05% and 5.24%; in experiment [4], -2.26% and -0.62%; in experiment [5] it was -1.54% and 3.61%; in experiment [6] it was -1.93% and 3.33%. Moreover, the inhibition in experiment [7] was 1.25% and 4.93%; in experiment [8], -5.25% and 0.92%; in experiment [9] it was -4.64% and -1.2%; in [10], -0.56% and 0.6%.
In the case of `CNC(=O)c1cncc(/C=C/c2ccccc2C)c1`, the inhibition was found to be 10.8% in experiment [1]; 6.15% in experiment [2]; 20.1% in experiment [3]; 3.6% in [4]; 6.92% in experiment [5]; 2.85% in [6]. The inhibition was 2.34% in experiment [7], 4.17% in experiment [8], 2.86% in experiment [9] and 1.32% in experiment [10].
In the case of `CC1=C(C(=O)Nc2ccc3[nH]nc(C)c3c2)C(c2ccc(C(F)(F)F)cc2)CC(=O)N1` (stereo not given), the inhibition is 2.72% in [1]; 4.64% in experiment [2]; 9.34% in experiment [3]; 2.37% in [4]; 3.78% in experiment [5]; 0.03% in [6]. Besides, the inhibition was found to be 1.72% in [7], 2.64% in [8], 1.26% in experiment [9] and 1.81% in experiment [10].
For `CNC(=O)c1ncccc1Nc1nc(Nc2cc3c(cc2OC)CCCN3C(=O)CN(C)C)nc2[nH]ccc12`, the inhibition in [1] was 2.48%; in experiment [2], 5.56%; in [3] it was 8.62%; in experiment [4] it was 97%; in [5], 97.9%; in experiment [6], 100%. Besides, the inhibition in experiment [7] was determined as 98.1%; in experiment [8], 78.2%; in experiment [9] it was 94.3%; in experiment [10] it was 1.95%.
Consider `Cn1c(-c2nonc2N)nc2cnccc21`, for which the inhibition came out at 2.28% in experiment [1]; 6.35% in experiment [2]; 6.33% in experiment [3]; 1.93% in [4]; 3.66% in [5]; 5.09% in [6]. Moreover, the inhibition in experiment [7] is 6.68%; in experiment [8] it was 2.16%; in experiment [9], -0.85%; in experiment [10] it was 1.03%.
Regarding `CS(=O)(=O)CCNCc1ccc(-c2ccc3ncnc(Nc4ccc(OCc5cccc(C(F)(F)F)c5)cc4)c3c2)o1`, the inhibition stood at 0.05% in [1]; 9.32% in [2]; 11.7% in [3]; 18.2% in experiment [4]; 11.6% in [5]; 11.2% in experiment [6]. The inhibition in experiment [7] was 3.04%; in experiment [8] it was 1.51%; in experiment [9], 3.38%; in experiment [10] it was 1.71%.
As to `COc1cc2c(cc1Nc1nc(Nc3cccc(F)c3C(N)=O)c3cc[nH]c3n1)N(C(=O)CN1CCN(C(C)C)CC1)CC2`, the inhibition in experiment [1] is 2.53%; in experiment [2], 1.66%; in experiment [3], 2.73%; in experiment [4], 57.8%; in experiment [5] it was 87.7%; in experiment [6] it was 69.1%. Further, the inhibition is 88.2% in [7], 6.85% in experiment [8], 44.3% in [9] and 1.77% in experiment [10].
`COc1ccc2ncn(-c3cc(O[C@H](C)c4ccccc4C(F)(F)F)c(C(N)=O)s3)c2c1`: the inhibition in [1] was 5%; in experiment [2] it was 0.81%; in experiment [3], 2.14%; in experiment [4], -0.28%; in experiment [5], -0.09%; in experiment [6] it was 0.11%. In addition, the inhibition was 1.34% in [7], -2.16% in [8], -0.27% in experiment [9] and 0.33% in experiment [10].
`NS(=O)(=O)c1ccc(N/N=C2\C(=O)Nc3cccc(CCc4ccncc4)c32)cc1`: the inhibition is 4.54% in experiment [1]; 2.52% in experiment [2]; 6.49% in [3]; 1.21% in [4]; 1.06% in experiment [5]; 4.32% in experiment [6]. Besides, the inhibition was 5.06% in experiment [7], -0.57% in experiment [8], 0.48% in experiment [9] and 0.79% in [10].
Take `N#Cc1cccc(Nc2ncc(-c3ccccc3)o2)c1`: the inhibition in [1] worked out at 10.8%; in experiment [2] it was 0.69%; in [3], 7.33%; in [4], 0.34%; in [5], 0.27%; in experiment [6], 1.81%. Also, the inhibition was 4.42% in experiment [7], 0.61% in experiment [8], -0.06% in experiment [9] and 1.16% in [10].
